Laboratory results: PubChem BioAssay AID1159580 (chemical genetic matrix, 2015)
Values joined by “and” are separate entries in the source; they are usually repeats but may differ in a detail not shown here. Equal values may be shown once. The whole screen tested about 5,500 compounds, of which about 2,000 (36%) were called active. Inconclusive results (about 18%) are left out. Rule as the data show it: active = normalized growth mostly below about 0.91 (no sharp cut-off); inconclusive = no clear call, values can overlap the other calls; inactive = mostly above about 0.92. The list shows a part of the results.

Experiment: chemical genetic growth profiling, strain panel (AID 1159580);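 also: tested at 20 µM; growth read once vehicle control cultures reached saturation at 30 °C; 1 = growth at the plate median or of vehicle wells; lower values mean less growth of the strain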
Details: growth OD

Measured: normalized growth

CC(C)Cn1c(=O)n(C)c(=O)c2[nH]cnc21
inactive: S. cerevisiae deletion strains, locus YJR075W, strain HOC1, hits give low values 0.999 | S. cerevisiae deletion strains, locus YKL009W, strain mrt4, hits give low values 0.969 | S. cerevisiae deletion strains, locus YKL068W, hits give low values 0.991 | S. cerevisiae deletion strains, locus YKL085W, strain MDH1 (second series), hits give low values 0.983 | S. cerevisiae deletion strains, locus YKL085W, strain MDH1, hits give low values 0.983 | S. cerevisiae deletion strains, locus YKL160W, strain elf1, hits give low values 0.986 and 0.992 | S. cerevisiae deletion strains, locus YKL190W, strain CNB1, hits give low values 1.01 | S. cerevisiae deletion strains, locus YKR001C, strain vps1, hits give low values 0.967 | S. cerevisiae deletion strains, locus YKR026C, strain gcn3, hits give low values 0.985 and 1.01 | S. cerevisiae deletion strains, locus YKR091W, strain srl3, hits give low values 0.988 and 1 | S. cerevisiae deletion strains, locus YLL001W, strain dnm1, hits give low values 0.994 and 1.01 | S. cerevisiae deletion strains, locus YLL026W, hits give low values 0.999 and 1.01 | S. cerevisiae deletion strains, locus YLL041C, strain sdh2, hits give low values 0.997 and 1 | S. cerevisiae deletion strains, locus YLR027C, strain aat2, hits give low values 1 and 1.01 | S. cerevisiae deletion strains, locus YLR039C, strain RIC1, hits give low values 0.953 | S. cerevisiae deletion strains, locus YLR058C, strain SHM2, hits give low values 0.991 | S. cerevisiae deletion strains, locus YLR102C, strain apc9, hits give low values 0.99 | S. cerevisiae deletion strains, locus YLR113W, strain HOG1, hits give low values 1.01 and 0.985 | S. cerevisiae deletion strains, locus YLR221C, strain rsa3, hits give low values 1 and 1.04 | S. cerevisiae deletion strains, locus YLR258W, strain gsy2, hits give low values 0.988 and 1.02 | S. cerevisiae deletion strains, locus YLR262C, strain YPT6 (second series), hits give low values 1.01 and 0.998 | S. cerevisiae deletion strains, locus YLR262C, strain YPT6, hits give low values 0.966 | S. cerevisiae deletion strains, locus YLR268W, strain sec22, hits give low values 0.978 | S. cerevisiae deletion strains, locus YLR320W, strain mms22, hits give low values 1 and 1.04 | S. cerevisiae deletion strains, locus YLR330W, strain CHS5, hits give low values 0.991 | S. cerevisiae deletion strains, locus YLR342W, strain FKS1 (second series), hits give low values 0.953 | S. cerevisiae deletion strains, locus YLR342W, strain FKS1, hits give low values 1 and 1.01 | S. cerevisiae deletion strains, locus YLR357W, strain rsc2, hits give low values 1.03 and 1 | S. cerevisiae deletion strains, locus YLR370C, strain arc18, hits give low values 1 and 1.03 | S. cerevisiae deletion strains, locus YLR371W, strain rom2, hits give low values 0.982 | S. cerevisiae deletion strains, locus YLR384C, strain iki3, hits give low values 0.985 and 1.01 | S. cerevisiae deletion strains, locus YLR418C, strain cdc73, hits give low values 1.02 | S. cerevisiae deletion strains, locus YML016C, strain PPZ1, hits give low values 0.988 | S. cerevisiae deletion strains, locus YML032C, strain rad52, hits give low values 0.973 | S. cerevisiae deletion strains, locus YML120C, strain ndi1, hits give low values 1.01 and 0.981 | S. cerevisiae deletion strains, locus YML124C, strain tub3, hits give low values 0.981 | S. cerevisiae deletion strains, locus YMR058W, strain fet3, hits give low values 1.01 and 1.03 | S. cerevisiae deletion strains, locus YMR078C, strain ctf18, hits give low values 0.98 | S. cerevisiae deletion strains, locus YMR125W, strain sto1, hits give low values 0.998 and 0.978 | S. cerevisiae deletion strains, locus YMR129W, hits give low values 0.994 and 1 | S. cerevisiae deletion strains, locus YMR205C, strain PFK2, hits give low values 0.991 and 0.986 | S. cerevisiae deletion strains, locus YMR223W, strain ubp8, hits give low values 0.973 | S. cerevisiae deletion strains, locus YMR231W, strain pep5, hits give low values 1 and 1.01 | S. cerevisiae deletion strains, locus YMR263W, strain SAP30, hits give low values 1.01 | S. cerevisiae deletion strains, locus YMR307W, strain GAS1, hits give low values 0.924 | S. cerevisiae deletion strains, locus YNL067W, strain RPL9B, hits give low values 0.999 | S. cerevisiae deletion strains, locus YNL071W, strain lat1, hits give low values 1.02 and 1 | S. cerevisiae deletion strains, locus YNL128W, strain TEP1, hits give low values 1.01 | S. cerevisiae deletion strains, locus YNL153C, strain GIM3, hits give low values 1.02 | S. cerevisiae deletion strains, locus YNL175C, strain NOP13, hits give low values 0.999 | S. cerevisiae deletion strains, locus YNL183C, strain NPR1, hits give low values 0.928 and 0.909 | S. cerevisiae deletion strains, locus YNL197C, strain WHI3, hits give low values 0.986 | S. cerevisiae deletion strains, locus YNL209W, strain ssb2, hits give low values 1.02 and 0.995 | S. cerevisiae deletion strains, locus YNL224C, strain SQS1, hits give low values 0.998 | S. cerevisiae deletion strains, locus YNL233W, strain BNI4, hits give low values 0.998 | S. cerevisiae deletion strains, locus YNL248C, strain rpa49, hits give low values 0.996 and 1.06 | S. cerevisiae deletion strains, locus YNL250W, strain rad50, hits give low values 0.98 | S. cerevisiae deletion strains, locus YNL271C, strain bni1, hits give low values 0.999 | S. cerevisiae deletion strains, locus YNL298W, strain CLA4, hits give low values 0.983 | S. cerevisiae deletion strains, locus YNL307C, strain MCK1, hits give low values 0.976 | S. cerevisiae deletion strains, locus YNL322C, strain KRE1 (second series), hits give low values 0.996 and 0.988 | S. cerevisiae deletion strains, locus YNL322C, strain KRE1, hits give low values 0.993 and 0.979 | S. cerevisiae deletion strains, locus YNR049C, strain mso1, hits give low values 0.992 and 1.01 | S. cerevisiae deletion strains, locus YNR052C, strain pop2, hits give low values 0.989 | S. cerevisiae deletion strains, locus YOL006C, strain TOP1, hits give low values 0.998 | S. cerevisiae deletion strains, locus YOL012C, strain htz1 2.1 | S. cerevisiae deletion strains, locus YOL147C, strain pex11, hits give low values 0.985 | S. cerevisiae deletion strains, locus YOR001W, strain rrp6, hits give low values 1.01 and 1.05 | S. cerevisiae deletion strains, locus YOR061W, strain CKA2, hits give low values 0.993 | S. cerevisiae deletion strains, locus YOR069W, strain VPS5, hits give low values 0.987 | S. cerevisiae deletion strains, locus YOR070C, strain gyp1, hits give low values 1 and 1.01 | S. cerevisiae deletion strains, locus YOR080W, strain dia2, hits give low values 1.01 | S. cerevisiae deletion strains, locus YOR083W, strain WHI5 (second series), hits give low values 0.998 | S. cerevisiae deletion strains, locus YOR083W, strain WHI5, hits give low values 0.958 and 0.992 | S. cerevisiae deletion strains, locus YOR106W, strain vam3, hits give low values 1 and 0.973 | S. cerevisiae deletion strains, locus YOR136W, strain idh2, hits give low values 0.981 | S. cerevisiae deletion strains, locus YOR144C, strain elg1, hits give low values 0.987 | S. cerevisiae deletion strains, locus YOR184W, strain ser1, hits give low values 0.96 | S. cerevisiae deletion strains, locus YOR231W, strain MKK1, hits give low values 1.01 and 0.96 | S. cerevisiae deletion strains, locus YOR265W, strain rbl2, hits give low values 1 | S. cerevisiae deletion strains, locus YOR270C, strain vph1, hits give low values 0.997 and 1.08 | S. cerevisiae deletion strains, locus YOR290C, strain snf2, hits give low values 0.994 and 0.97 | S. cerevisiae deletion strains, locus YOR316C, strain cot1, hits give low values 0.993 | S. cerevisiae deletion strains, locus YPL051W, strain arl3, hits give low values 0.997 and 1.02 | S. cerevisiae deletion strains, locus YPL055C, strain LGE1, hits give low values 1.03 | S. cerevisiae deletion strains, locus YPL078C, strain atp4, hits give low values 1 and 0.993 | S. cerevisiae deletion strains, locus YPL106C, strain sse1, hits give low values 0.998 and 1.02 | S. cerevisiae deletion strains, locus YPL240C, strain hsp82, hits give low values 1 and 1.01 | S. cerevisiae deletion strains, locus YPL241C, strain CIN2, hits give low values 0.992 | S. cerevisiae deletion strains, locus YPL256C, strain CLN2, hits give low values 0.993 and 0.947 | S. cerevisiae deletion strains, locus YPR119W, strain clb2, hits give low values 0.993 | S. cerevisiae deletion strains, locus YPR141C, strain kar3, hits give low values 0.975 | S. cerevisiae deletion strains, locus YPR163C, strain tif3, hits give low values 0.998 | S. cerevisiae deletion strains, locus YPR167C, strain met16, hits give low values 0.988 | S. cerevisiae deletion strains, strain wtn01, hits give low values 0.988 | S. cerevisiae strains, strain wild type, hits give low values 0.995
